Hits are enriched below; roughly 19% of the tested compounds scored in any of these assays.
IL-1B inflam inh: inhibitors of inflammasome signaling (IL-1 beta secretion); THP-1 LPS/ATP IL-1B secretion, AlphaLISA, 16 h; active compounds read low; 4.7% of 360,000 active; activity change, % at 57.5 µM; in the data active means activity change below about -50%; inconclusive means mostly about -30% to -49%
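Secreted IL-1B measured by AlphaLISA bead assay after 16 h compound exposure of THP-1 cells; compounds (final up to 57.5 uM) added 1 h before LPS (250 ng/mL) and ATP (1.25 mM) stimulation; lower signal means less secretion.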
TDP1 cell noCPT: qHTS for Inhibitors of human tyrosyl-DNA phosphodiesterase 1 (TDP1): qHTS in cells in absence of CPT. Potency, µM (series often up to 46.2 µM), without a hit: top-dose activity change, negative = growth inhibition, most hits filed as inhibitors. AID 686978, 2013. DT40 Tdp1-/- hTDP1 cells, no CPT, ATP luminescence, 48 h. 15% of 420,000 active; further: potency means the concentration at half of the fitted maximal effect; nearly all actives have a fitted effect of over 55% in size
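Compound effects on proliferation are scored in DT40 Tdp1-/-;hTDP1 cells in the absence of CPT. ATP levels (CellTiter-Glo luminescence) are recorded after a ≥48 hr, 37 °C incubation.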
HT1080 IDH1KD tx: kills HT-1080 cells with IDH1 knockdown; HT-1080 IDH1 knockdown viability, ATP luminescence, 48 h; Potency, µM (doses to about 46.1 µM), without a hit: at the highest dose activity, negative = toxicity, actives largely listed as cytotoxic; 2% of 360,000 active; AID 686971;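 further: potency means the concentration at half of the fitted maximal effect; 0% = DMSO wells and -100% = cell-free medium wells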
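Luminescent ATP read-out (CellTiter-Glo, 10 min at room temperature) after 48 h compound exposure at 37 °C gave viability of IDH1-knockdown HT-1080 cells. Activity was normalised to DMSO and cell-free wells, then fitted as concentration-response curves.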
DT40 TDP1 CPT: DT40-hTDP1 cell growth loss with CPT | chicken DT40 Tdp1-/-;hTDP1 cells + 20 nM CPT, ATP luminescence, 48 h | Potency, µM (doses to about 46.2 µM), for the others: at the top dose activity change, negative = growth inhibition, usual class: inhibitors | 12% of 420,000 active | AID 686979; further: potency means the concentration at half of the fitted maximal effect; nearly all actives have a fitted effect of over 55% in size
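Cell growth measured by CellTiter-Glo luminescence after a minimum 48 h, 37 C compound exposure with 20 nM CPT in Tdp1-knockout DT40 cells stably expressing hTDP1, seeded 400/well; qHTS titration format.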
HT1080-NT tox: kills 2HG-producing HT-1080-NT fibrosarcoma cells. HT-1080-NT fibrosarcoma viability, CellTiter-Glo ATP luminescence, 48 h. Potency, µM (series often up to 46.1 µM), inactives show at the highest dose activity, negative = less viability, most hits filed as cytotoxic. 1.6% of 360,000 active. AID 686970;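 further: NT is the 2HG producing partner of a matched IDH1 knockdown line; potency means the concentration at half of the fitted maximal effect; 0% = DMSO-treated cells and -100% = media-only wells without cells; nearly all actives have a fitted effect of over 55% in size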
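HT-1080-NT; 750 cells/well; 5% FBS RPMI; 48 h compound, 37 degrees C; CellTiter-Glo luminescence; curve fitting and curve-class assignment.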
Starred values were filed as active, the others as inactive; ? = inconclusive; nt = no result shown; [ ] = remark or other dose. Unless noted, the call rests on the fitted dose curve; in most records, active means well fitted curve in the direction sought with a large enough effect; inconclusive means small, poorly fitted or top-dose-only effect, or another doubt; inactive means no such curve, though single readings can be large; an effect the other way counts as inactive or inconclusive. Unless noted, on the % scale 0 is the no-effect control and ±100 the full control effect.

SMILES | IL-1B inflam inh | TDP1 cell noCPT | HT1080 IDH1KD tx | DT40 TDP1 CPT | HT1080-NT tox
COc1cc(-c2nnc(SCC(=O)NC3CCCC3)n2C)cc(OC)c1O | 13.9 | 3.9% | 18.6% | -0.5% | 16.2%
COc1ccc(NC(=O)c2c(NCc3sccc3C)sc3c2CCCC3)c(OC)c1 | nt | 13µM* | nt | 20.6µM* | nt
O=C(c1ccc2c(c1)N(Cc1ccccc1F)C(=O)c1ccccc1S2(=O)=O)N1CCN(c2ccccn2)CC1 | nt | 20.6µM* | nt | 25.9µM* | nt
O=C(Nc1c(F)cccc1F)c1cnc(N2CCN(c3ccccn3)CC2)c2ccccc12 | ? | 23.1µM* | -14.6% | 23.1µM* | -17.8%
Cc1cccc(-n2ncc3c(N(C)C4CCCCC4)ncnc32)c1 | -28.2 | ? | 1.4% | ? | 0.7%
COc1ccc(-c2csc(NC(=O)C3CC(=O)N(Cc4ccco4)C3)n2)cc1 (centres undefined) | -60.7* | 20.6µM* | -16.2% | ? | -15.5%
CC(=O)Nc1ccc2nc(NC(=O)CCc3ccccc3)sc2c1 | 0.0 | ? | 5.6% | ? | -1.3%
COc1ccccc1Nc1cc(C(=O)NCc2cccnc2)c2ccccc2n1 | 29.8 | ? | -21.3% | 1.1% | 5.9%
COC(=O)[C@]1(Cc2ccccc2)N[C@H](c2ccc(-c3cccc(Cl)c3)cc2)[C@@H]2C(=O)N(C)C(=O)[C@@H]21 | ? | ? | -0.1% | 16.4µM* | ?
CC1=NN(c2ccccc2)C(=O)C1N=Nc1cccc(O)c1 (centres undefined) | 42.3 | 16.4µM* | ? | 16.4µM* | ?
O=C(NC1=NCCS1)c1cccc(S(=O)(=O)N2CCOCC2)c1 | 2.5 | 9.6% | 8.8% | 1.2% | 3.6%[9.24 µM]
CCn1c(NCc2ccccn2)nc2c1c(=O)n(C)c(=O)n2C | -2.7 | -13.8% | 7.8% | 1.2% | -6.1%
C[C@H](CO)N1C[C@H](C)[C@@H](CN(C)S(=O)(=O)c2cn(C)cn2)Oc2ccc(NC(=O)Cn3cnnn3)cc2C1=O | 55.5 | 8.1% | 28.0% | 5.2% | 15.2%
N#C/C(=C\C=C\c1ccccc1[N+](=O)[O-])C(=O)NC1CCCCC1 | -104.0* | 9.2µM* | 5.2% | 9.2µM* | 4.4%
Cn1nnnc1SCC(=O)Nc1ccc2c(c1)OCO2 | 2.9 | 3.6% | 2.9% | -11.6% | 4.9%
COc1ccc(N2CCN(C(CNC(=O)C(=O)NCCC3=CCCCC3)c3ccco3)CC2)cc1 (centres undefined) | 8.2 | ? | 0.3% | ? | -0.9%
CC(=O)Nc1cc(NC(C)=O)ncn1 | -11.1 | -8.5% | 4.7% | 8.8% | 10.8%
CC1C(=O)N(Cc2cn(CCC3OCCO3)nn2)CCS(=O)(=O)N1Cc1ccc(-c2ccccc2)cc1 (centres undefined) | 66.5 | ? | 3.8% | -29.3% | -4.1%
Cc1cccc(NC(=O)N2CCCC(CNC(=O)c3ccccc3Cl)C2)c1C (centres undefined) | 0.0 | -1.8% | 19.4% | 0.1% | 13.2%
COC(=O)c1sc(N)c(C(=O)OC)c1COC(=O)[C@@H](NS(=O)(=O)c1cccc(Cl)c1)C(C)C | ? | 18.4µM* | -29.0% | ? | ?
Cc1onc(-c2ccccc2)c1C(=O)NCCCc1ccccc1 | 7.2 | ? | 7.5% | -19.0% | -6.9%
CC(C)NC(=O)C1=CC(c2ccc3c(c2)OCO3)=NS(=O)(=O)N1C | nt | -6.4% | nt | 1.2% | nt
COc1cnc(-c2ccccc2)nc1Oc1cccc(C)c1 | -1.3 | ? | -5.9% | ? | -1.8%
Cc1ccc(NC2=C(c3ccc(C(F)(F)F)cc3)C(=O)c3ccccc32)cc1C | nt | ? | nt | 20.6µM* | nt
COC(=O)C(NC(=O)CC(C)C)(Nc1nc2c(s1)CCCC2)C(F)(F)F (centres undefined) | nt | 11.6µM* | nt | 16.4µM* | nt
SMILES | IL-1B inflam inh | TDP1 cell noCPT | HT1080 IDH1KD tx | DT40 TDP1 CPT | HT1080-NT tox
COc1ccc(Br)cc1CN1CCN(Cc2c[nH]c3ccccc23)CC1 | -74.2* | 7.31µM* | 20.6µM* | 4.61µM* | ?
Cc1ccc(Nc2c(-c3c[nH]c4ccccc34)nc3ccccn23)cc1 | nt | 20.6µM* | nt | 13µM* | nt
O=C(NC1C2CCCC1CN(C1CC1)C2)c1ccc(Cl)cc1 (centres undefined) | -19.4 | 29.1µM* | 10.6% | ? | 14.8%
CCOc1ccc2nc(N3CCCC(C(=O)NCCCN4C(C)CCCC4C)C3)sc2c1 (centres undefined) | -69.7* | ? | ? | ? | ?
Cc1ccc(C)c(CN2C(=O)c3ccccc3S(=O)(=O)c3ccc(C(=O)N4CCN(c5ccccc5)CC4)cc32)c1 | nt | -16.0% | nt | -2.2% | nt
O=C(OCC(=O)N1CCOCC1)c1cc(F)c(F)cc1Cl | 34.7 | 3.6% | 5.5% | 3.2% | 8.0%
COc1ccc(C(=O)CCC(=O)N2CCN(c3ccc(C)cc3)C(C)C2)cc1 (centres undefined) | ? | 23.1µM* | -1.2% | ? | 0.5%
COc1cc(C(=O)c2cocc2C(=O)c2ccc3c(c2)OCO3)cc(OC)c1OC | 49.5 | 0.731µM* | 1.64µM* | 0.731µM* | 1.3µM*
COc1ccc(/C=C/C(=O)NC(=S)NNC(=O)c2ccco2)cc1 | 95.7 | 20.6µM* | -26.5% | 14.6µM* | -25.8%
COc1cc(/C=C2/C(=N)N3N=C(CC(=O)N4CCOCC4)SC3=NC2=O)ccc1OCc1ccc(F)cc1 | -15.0 | 15.6% | -0.5% | -10.7% | 6.8%
COc1ccc(-c2cnc3c(NC=O)cc(-c4ccc(S(C)(=O)=O)cc4)cn23)cc1OC | -19.4 | 2.91µM* | ? | 2.91µM* | ?
Cc1onc(-c2ccccc2)c1C(=O)NC1C(=O)N2C(C(=O)O)C(C)(C)S[C@@H]12 (some centres undefined) | nt | -2.1% | nt | 8.9% | nt
C(=C\c1nc2ccccc2[nH]1)/c1ccccc1 | -9.3 | 16.4µM* | 18.4µM* | 14.6µM* | 18.4µM*
CC#CC[N+](C)(C)CC(=O)c1ccccc1 | 2.8 | 24.9% | 12.6% | 7.1% | 1.4%
Cc1cc(C)n(-c2ccc(C(=O)Nc3ccc(S(=O)(=O)N(C)C)cc3)cc2)n1 | 3.3 | 23.1µM* | -13.5% | ? | -19.3%
O=C(NCc1ccccc1F)Nc1ccc([N+](=O)[O-])cc1 | -14.6 | 25.9µM* | -3.8% | ? | -10.0%
Nc1nc(NC2CC2)c2ncn([C@@H]3C=C[C@@H](CO)C3)c2n1 | nt | 15µM* | nt | 11.9µM* | nt
O=C(CC1(O)C(=O)N(Cc2ccccc2)c2ccccc21)c1ccc2c(c1)OCO2 (centres undefined) | 13.5 | ? | -11.7% | ? | 0.2%
c1ccc(C[n+]2ccc3ccccc3c2)cc1 | 24.0 | 16.4µM* | -2.4% | 10.3µM* | -6.1%
Cc1ccc(C)c(C(Nc2ccccc2)c2ccc3ccc(C)nc3c2O)c1 (centres undefined) | 81.3 | 18.4µM* | ? | 20.6µM* | ?
COC(=O)c1c(NC(=O)COC(=O)[C@@H](NS(=O)(=O)c2cccc(Cl)c2)C(C)C)sc2c1CCC2 | 17.2 | ? | -4.4% | ? | -2.1%
Cc1ccc(CSCc2ccc(C(=O)NC3CC3)o2)cc1 | 12.4 | 23.1µM* | ? | ? | ?
